Sampled rows, rich in hits. Any-hit rate of the full collection: about 10%.
HP1b binding inh – HTS for Inhibitors of HP1-beta Chromodomain Interactions with Methylated Histone Tails; AID 540317, 2011; 390,000 tested, 0.56% active; Potency, µM (titrated, usually from 114 µM), inactives show at the highest dose activity change, negative = inhibition, actives largely listed as inhibitors; AlphaScreen HP1-beta / biotin-H3K9me3 peptide binding; also: nearly all actives have a fitted effect of over 70% in size
Target sequence (P83916 whole entry, looked up): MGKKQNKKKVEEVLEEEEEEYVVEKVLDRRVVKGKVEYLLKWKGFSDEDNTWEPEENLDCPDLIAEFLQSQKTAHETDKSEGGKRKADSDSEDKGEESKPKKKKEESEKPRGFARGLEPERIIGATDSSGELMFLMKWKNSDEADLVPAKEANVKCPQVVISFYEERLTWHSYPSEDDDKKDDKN
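AlphaScreen: HP1-beta (50 nM) preformed 30 min with biotin-H3(1-18)K9me3 peptide (50 nM) in PBS pH 7.4, 0.01% Tween-20. Compound added for 30 min at RT, then streptavidin donor/nickel chelate acceptor beads (10 ug/mL) for 30 min.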
G9a block – qHTS Assay for Inhibitors of Histone Lysine Methyltransferase G9a; Histone-lysine N-methyltransferase EHMT2 (Homo sapiens), Q96KQ7; G9a H3K9 monomethylation, AlphaScreen, 2 h; Potency, µM (top dose mostly 102 µM), for inactives: at the top dose activity, negative = inhibition, most hits filed as inhibitors; 350,000 tested, 8.8% active; also: % is scaled to controls: 0 for no effect and ±100 for the full control effect; nearly all actives have a fitted effect of over 75% in size
Target sequence (Q96KQ7 913-1193 limits assumed): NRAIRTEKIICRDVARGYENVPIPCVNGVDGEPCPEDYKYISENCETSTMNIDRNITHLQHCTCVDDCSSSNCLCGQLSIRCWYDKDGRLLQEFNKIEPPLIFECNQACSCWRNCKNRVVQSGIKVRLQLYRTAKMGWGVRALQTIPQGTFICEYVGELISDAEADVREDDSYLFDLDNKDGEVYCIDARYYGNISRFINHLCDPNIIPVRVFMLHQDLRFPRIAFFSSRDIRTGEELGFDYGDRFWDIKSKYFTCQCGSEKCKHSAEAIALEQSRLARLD
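Methyltransferase reactions run at room temperature for 2 h (20 nM enzyme, 500 nM biotin-H3K9 peptide, 20 uM SAM) after a 15 min compound preincubation; product detected by AlphaScreen beads and anti-H3K9me1 antibody.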
BAZ2B inh – qHTS Assay for Inhibitors of BAZ2B. Bromodomain adjacent to zinc finger domain protein 2B (Homo sapiens), Q9UIF8. AlphaScreen BAZ2B-H3K14Ac peptide displacement. Potency, µM (top dose mostly 114 µM), for the others: at the top dose activity change, negative = inhibition, actives largely listed as inhibitors. 360,000 tested, 4.4% active. AID 504333, 2011; also: % is scaled to controls: 0 for no effect and ±100 for the full control effect; nearly all actives have a fitted effect of over 60% in size
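Protein-peptide AlphaScreen: BAZ2B 50 nM, b-H3K14Ac 50 nM, 1x PBS pH 7.4 + 0.01% Tween-20. Preincubation 30 min RT; cpd 30 min RT (top 110 uM); beads 20 min RT, light-protected.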
JMJD2A Tudor inh – qHTS Assay for Inhibitors of JMJD2A-Tudor Domain. 390,000 tested, 4.4% active. AID 504339, 2011. AlphaScreen JMJD2A-Tudor / H3K4me3 peptide binding. Potency, µM (series often up to 114 µM), without a hit: at the highest dose activity change, negative = inhibition, actives largely listed as inhibitors; also: % is scaled to controls: 0 for no effect and ±100 for the full control effect; nearly all actives have a fitted effect of over 50% in size
GLS inhibitor – qHTS for Inhibitors of Glutaminase (GLS); 410,000 tested, 0.21% active; AID 624170, 2012; GLS enzymatic activity, qHTS titration; Potency, µM (top dose mostly 45.5 µM), for the others: at the highest dose activity change, negative = inhibition, hits mostly inhibitors; also: % is scaled to controls: 0 for no effect and ±100 for the full control effect
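hKGA in 45 mM KH2PO4 pH 8.2, 0.02% Tween-20 with pin-transferred compounds; 1 mM L-glutamine (stock) plus glutamate oxidase/HRP/Amplex Red coupling added. Fluorescence read initially and after 30 min at RT.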
An asterisk follows results filed as active; [ ] = dose if it differs, or a comment. Calls follow the shape of the dose curve; as a rule, active = well fitted curve in the direction sought with a large enough effect; inconclusive = small, poorly fitted or top-dose-only effect, or another doubt; inactive = no such curve, though single readings can be large; an effect the other way counts as inactive or inconclusive. Potency is read from the fitted curve at half-maximal effect.

What do the screens show for `CCOc1cc(N2CCOCC2)c(OCC)cc1NS(=O)(=O)c1ccc(Cl)s1`?
HP1b binding inh: -2.1%; G9a block: inconclusive; BAZ2B inh: 50.1µM*; JMJD2A Tudor inh: inconclusive; GLS inhibitor: 59.0%

Results for Nc1nc(NCc2ccc(F)cc2)c2[nH]cnc2n1 ?
HP1b binding inh: 33.3%; JMJD2A Tudor inh: -11.3%

Results for CCc1cc(=S)n2c([nH]c3ccccc32)c1C#N ?
HP1b binding inh: 39.8µM*; G9a block: 3.98µM*; BAZ2B inh: 79.4µM*; JMJD2A Tudor inh: 20µM*; GLS inhibitor: 14.5%

Results for O=C(CCl)Nc1c2c(nn1-c1ccccc1)CSC2 ?
HP1b binding inh: -18.2%[57 µM]; G9a block: 6.2%[59 µM]; BAZ2B inh: -12.6%; JMJD2A Tudor inh: 44.7µM*; GLS inhibitor: -4.9%

How did O=C(CN1CCOCCOCCOCC1)Nc1ccccc1 do in these assays?
HP1b binding inh: 33.2%; G9a block: inconclusive; BAZ2B inh: 2.0%; JMJD2A Tudor inh: -8.4%; GLS inhibitor: 0.0%

What do the screens show for `O=S(=O)(c1ccc(-c2csc(=Nc3ccccc3)n2CCCN2CCOCC2)cc1)N1CCOCC1`?
HP1b binding inh: inconclusive; G9a block: 37.9%[0.501 µM]; BAZ2B inh: 39.8µM*; JMJD2A Tudor inh: inconclusive; GLS inhibitor: 17.9%

How did Cc1ccc(C2=NN(C(=O)CSc3nccn3C)C(c3ccco3)C2)cc1 (stereo not given) do in these assays?
HP1b binding inh: 12.7%; G9a block: inconclusive; BAZ2B inh: inconclusive; JMJD2A Tudor inh: inconclusive; GLS inhibitor: 5.8%

Results for CC(=O)Nc1ccc(N2C(=O)CC(N3CCSCC3)C2=O)cc1 (stereo not given) ?
HP1b binding inh: 9.5%; G9a block: inconclusive; BAZ2B inh: -20.4%; JMJD2A Tudor inh: -5.2%; GLS inhibitor: 2.2%

What do the screens show for `COc1cccc(CN(C(=O)c2oc3ccccc3c2C)C2CCS(=O)(=O)C2)c1` (stereo not given)?
HP1b binding inh: 16.1%; G9a block: -9.7%[59 µM]; BAZ2B inh: -14.8%; JMJD2A Tudor inh: -12.8%; GLS inhibitor: -0.4%

What do the screens show for `CC1CCCN(S(=O)(=O)c2cccc(C(=O)OCC(=O)N(C)Cc3c(F)cccc3Cl)c2)C1` (stereo not given)?
HP1b binding inh: -4.9%; JMJD2A Tudor inh: -26.3%; GLS inhibitor: 5.4%

What do the screens show for `COc1ccc2cc(C(=O)NCc3ccc4c(c3)CCN4C(=O)c3ccccc3)[nH]c2c1`?
HP1b binding inh: 17.3%; G9a block: -4.0%[59 µM]; BAZ2B inh: -16.4%; JMJD2A Tudor inh: -16.0%; GLS inhibitor: -0.6%

How did CCC(=O)OCCNc1cc(Sc2nc3ccccc3[nH]2)c2nonc2c1[N+](=O)[O-] do in these assays?
HP1b binding inh: inconclusive; G9a block: 8.91µM*; BAZ2B inh: -33.6%; JMJD2A Tudor inh: 79.4µM*; GLS inhibitor: inconclusive

How did CCOC(=O)c1cnc2nc[nH]n2c1=O do in these assays?
HP1b binding inh: 25.2%; G9a block: 56.2µM*; BAZ2B inh: 16.4%; JMJD2A Tudor inh: -26.9%; GLS inhibitor: -2.7%

Results for N#Cc1nc(Cc2cccc3ccccc23)oc1NCc1ccc(F)cc1 ?
HP1b binding inh: inconclusive; G9a block: 25.1µM*; BAZ2B inh: inconclusive; JMJD2A Tudor inh: inconclusive; GLS inhibitor: -3.4%

What do the screens show for `CC(=O)n1c(-c2ccccc2)c(-c2ccccc2)n(C)c1=O`?
HP1b binding inh: 5.9%; JMJD2A Tudor inh: -8.3%; GLS inhibitor: 31.6µM*

How did C#CCOCCOCCOCCNc1nc(N2CCN(C(=O)[C@H]([C@@H](C)CC)n3cc([C@@H](N)CC(C)C)nn3)CC2)nc(N2CCN(C(=O)[C@H]([C@@H](C)CC)n3cc([C@@H](N)CC(C)C)nn3)CC2)n1 do in these assays?
HP1b binding inh: 6.5%; G9a block: inconclusive; BAZ2B inh: 79.4µM*; JMJD2A Tudor inh: inconclusive; GLS inhibitor: 0.1%

How did Cc1cc(NC(=O)c2cc(-c3ccccn3)nc3ccc(Br)cc23)no1 do in these assays?
HP1b binding inh: 33.5%; BAZ2B inh: 70.8µM*; JMJD2A Tudor inh: -12.2%; GLS inhibitor: 6.8%

How did CC(=O)c1c(Nc2ccc3c(c2)OCCO3)oc(C)cc1=O do in these assays?
HP1b binding inh: 19.1%; G9a block: 79.4µM*; BAZ2B inh: -8.9%; JMJD2A Tudor inh: -16.2%; GLS inhibitor: -2.3%

What do the screens show for `COc1ccc(CNC(=O)CNS(=O)(=O)c2ccc(Cl)cc2)cc1`?
HP1b binding inh: 17.6%; G9a block: -2.7%[59 µM]; BAZ2B inh: 9.8%; JMJD2A Tudor inh: -5.6%; GLS inhibitor: 2.0%

Results for COc1cc(/C=C(\C#N)C(=O)c2ccc(O)c(O)c2)cc(I)c1O ?
HP1b binding inh: 8.91µM*; G9a block: 2.24µM*; BAZ2B inh: 39.8µM*; JMJD2A Tudor inh: 8.91µM*; GLS inhibitor: 12.8%

How did COc1ccccc1-c1ccc2c(c1)C(C)(Cc1ccc(OC(F)(F)F)cc1)C(=O)N2 (stereo not given) do in these assays?
GLS inhibitor: 14.6%

What do the screens show for `COc1ccc(S(=O)(=O)NC(C)C(=O)N2CCCC2)cc1C` (stereo not given)?
HP1b binding inh: 31.6%; G9a block: -3.5%; BAZ2B inh: -18.2%; JMJD2A Tudor inh: -13.7%; GLS inhibitor: 1.9%

How did O=[N+]([O-])c1ccc(/C=N/Nc2ccnc3cc(Cl)ccc23)o1 do in these assays?
HP1b binding inh: 31.6µM*; G9a block: 39.8µM*; BAZ2B inh: 28.2µM*; JMJD2A Tudor inh: 39.8µM*; GLS inhibitor: 2.0%

What do the screens show for `COCCN(CC(=O)Nc1cccc(C)c1C)C(=O)c1cc(-c2ccncc2)nc2ccccc12`?
HP1b binding inh: 47.2%; G9a block: -19.0%[59 µM]; BAZ2B inh: -7.9%; JMJD2A Tudor inh: -13.5%; GLS inhibitor: 1.4%

Results for COc1ccc(C(C)=O)cc1Cn1c(C)c(C(=O)NCCC#N)sc1=O ?
GLS inhibitor: 1.0%

How did COc1ccc2c(c1)NC(c1ccc(Cl)cc1)=NC(c1cccs1)=N2 do in these assays?
HP1b binding inh: inconclusive; G9a block: inconclusive; BAZ2B inh: -27.7%; JMJD2A Tudor inh: 14.1µM*; GLS inhibitor: 5.1%

How did CCN(CC)CCCN1C(=O)C(=O)/C(=C(/O)c2ccc(OC)cc2)C1c1ccco1 (stereo not given) do in these assays?
HP1b binding inh: 13.3%; JMJD2A Tudor inh: 10.0%; GLS inhibitor: -6.7%

Results for Cc1ccc(CSCC(=O)N/N=C/c2ccc(OCC(=O)Nc3ccc(C)cc3)cc2)cc1 ?
HP1b binding inh: 1.2%; G9a block: 17.8µM*; BAZ2B inh: inconclusive; JMJD2A Tudor inh: inconclusive; GLS inhibitor: -4.9%

What do the screens show for `CCCN(CCC)S(=O)(=O)c1ccc(Cl)c([N+](=O)[O-])c1`?
HP1b binding inh: 3.7%; G9a block: inconclusive; BAZ2B inh: inconclusive; JMJD2A Tudor inh: -18.0%[11.4 µM]; GLS inhibitor: 0.9%

What do the screens show for `CC1(CC(=O)N/N=C/c2cc([N+](=O)[O-])c(O)cc2O)OCCO1`?
HP1b binding inh: 8.91µM*; G9a block: 39.8µM*; BAZ2B inh: 50.1µM*; JMJD2A Tudor inh: inconclusive; GLS inhibitor: 0.0%

Source: PubChem BioAssay (National Center for Advancing Translational Sciences (NCATS))
